PABP FP inh: blocks human PABP binding to poly(A) RNA; P11940; fluorescence polarization; calls only at 35 µM; actives 1% (n = 290,000);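 also: calls also rest on retests at 20 µM and on dose response follow-up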
A3A deaminase: blocks human APOBEC3A ssDNA deamination; P31941; recombinant A3A, FAM/TAMRA ssDNA deamination fluorescence; inhibition, % at 20 µM; actives 0.41% (n = 330,000); AID 493011;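 active = at least 40% inhibition at 20 µM here, with at most 30% in a related deaminase screen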;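 also: plate controls were A3A with DMSO for no effect and wells lacking A3A enzyme for full effect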
APOBEC3G inh: inhibitors of human APOBEC3G DNA deaminase; Q9HC16; recombinant A3G, ssDNA deamination FAM/TAMRA fluorescence; inhibition, % at 20 µM; actives 0.28% (n = 330,000);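 active = inhibition of at least 40% at 20 µM, with no more than 30% in the related APOBEC3A deaminase screen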;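 also: plate controls were DMSO wells with A3G for no effect and wells lacking A3G enzyme for full effect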
eIF4H inh: inhibitors of RNA binding by human eIF4H | Q15056 | eIF4H fluorescence polarization binding assay | inhibition, % at 35 µM | actives 0.94% (n = 290,000);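 also: calls also rest on retests at 20 µM and on dose response follow-up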
PHOSPHO1 block: blocks human PHOSPHO1 phosphatase activity; Q8TCT1; recombinant PHOSPHO1, absorbance phosphatase assay; inhibition, % at 13.3 µM; actives 1.1% (n = 290,000); in the data active = inhibition above about 60%
PABP1 MLLE inh: blocks PAM2 peptide binding to the PABP1 MLLE domain | P11940 | GST-MLLE / FITC-PAM2 fluorescence polarization | inhibition, % at 20 µM | actives 0.36% (n = 360,000); in the data active = inhibition above about 35%, passing the limit was not always enough;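 also: plate controls were DMSO wells with GST-MLLE for no effect and wells lacking GST-MLLE protein for full effect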
An asterisk follows results filed as active. Compounds with a hit are over-represented: about 2.6% of the library has one in this group of screens. Unless noted, no rule for the calls is given here.

Results for Cc1cc(NC(=O)Nc2ccc(Cl)cc2)n(C)n1 ?
PABP FP inh: inactive; A3A deaminase: -1; APOBEC3G inh: -6; eIF4H inh: -7; PHOSPHO1 block: 23; PABP1 MLLE inh: 6

Results for Cc1cccn2c(=O)c3cc(C(=O)N4CCN(Cc5ccccc5)CC4)sc3nc12 ?
A3A deaminase: -4; APOBEC3G inh: -4; PABP1 MLLE inh: 2

What do the screens show for `CCN(CC(=O)Nc1c(F)cccc1F)C(=O)CNC(=O)c1ccc2ccccc2c1`?
A3A deaminase: -4; APOBEC3G inh: -1; PABP1 MLLE inh: 2

What do the screens show for `O=C(COC(=O)CCc1c[nH]c(=O)[nH]1)Nc1ccccc1`?
PABP FP inh: inactive; A3A deaminase: -4; APOBEC3G inh: -5; eIF4H inh: 26; PHOSPHO1 block: 21; PABP1 MLLE inh: 53*

Results for C=CC[n+]1c(-c2ccc(OC)cc2)csc1NNC(=O)Nc1ccccc1 ?
PABP FP inh: active; A3A deaminase: -3; APOBEC3G inh: 0; eIF4H inh: 70*; PHOSPHO1 block: 66*; PABP1 MLLE inh: -51

Results for Cc1ccc(C2CC(=O)Oc3cc(O)ccc32)cc1 (stereo unspecified) ?
PABP FP inh: active; A3A deaminase: -6; APOBEC3G inh: -14; eIF4H inh: 50*; PHOSPHO1 block: 4; PABP1 MLLE inh: 7

Results for O=Nc1c(O)[nH]c2ccc(F)cc12 ?
PABP FP inh: inactive; A3A deaminase: -1; APOBEC3G inh: -3; eIF4H inh: 7; PHOSPHO1 block: 18; PABP1 MLLE inh: -2

Results for CCOc1ccc(NC(=O)CC2C(=O)N(c3ccccc3)C(=O)N2Cc2ccco2)cc1 (stereo unspecified) ?
PABP FP inh: inactive; A3A deaminase: -5; APOBEC3G inh: -8; eIF4H inh: 9; PHOSPHO1 block: 34; PABP1 MLLE inh: 5

What do the screens show for `COc1cc(C2Nc3cccc4cccc(c34)N2)cc(OC)c1OC(C)=O`?
PABP FP inh: active; A3A deaminase: 13; APOBEC3G inh: 19; eIF4H inh: 89*; PHOSPHO1 block: 46; PABP1 MLLE inh: 21

What do the screens show for `CC1=CC(C)(C)N(C(=O)c2ccccc2)c2ccccc21`?
PABP FP inh: inactive; A3A deaminase: -3; APOBEC3G inh: -4; eIF4H inh: -10; PHOSPHO1 block: -18; PABP1 MLLE inh: 2

What do the screens show for `CCn1c([N+](=O)[O-])nc2c1c(=O)[nH]c(=O)n2C`?
PABP FP inh: inactive; eIF4H inh: 0; PHOSPHO1 block: 36; PABP1 MLLE inh: 6

Results for Cc1cc2cc(C(c3nnnn3Cc3ccco3)N3CCc4ccccc4C3)c(=O)[nH]c2cc1C (stereo unspecified) ?
PABP FP inh: active; A3A deaminase: 1; APOBEC3G inh: 8; eIF4H inh: 63*; PHOSPHO1 block: -42; PABP1 MLLE inh: 1

What do the screens show for `Cc1ccc(NC(=O)CSC2=NCCN2)cc1`?
PABP FP inh: inactive; A3A deaminase: -1; APOBEC3G inh: -4; eIF4H inh: -7; PHOSPHO1 block: 14; PABP1 MLLE inh: 39*

How did CCCCC1=CC2=CC(=O)C(C)(OC(=O)CC)C(=O)C2=CN1Cc1ccco1 (stereo unspecified) do in these assays?
PABP FP inh: active; A3A deaminase: 1; APOBEC3G inh: -5; eIF4H inh: 70*; PHOSPHO1 block: 35; PABP1 MLLE inh: 6

How did O=C(O)c1ccc(COc2ccccc2/C=C2/NC(=O)N(c3cccc(Cl)c3)C2=O)cc1 do in these assays?
PABP FP inh: active; A3A deaminase: -3; APOBEC3G inh: -7; eIF4H inh: 54*; PHOSPHO1 block: 44; PABP1 MLLE inh: -5

How did COc1ccc(C(=O)NC2(C(F)(F)F)N=C3SCCN3C2=O)cc1 (stereo unspecified) do in these assays?
PABP FP inh: inactive; A3A deaminase: -1; APOBEC3G inh: -8; eIF4H inh: -2; PHOSPHO1 block: 11; PABP1 MLLE inh: 40*

What do the screens show for `CC1CCCN(Cc2c(O)ccc3c2O/C(=C\c2ccco2)C3=O)C1` (stereo unspecified)?
PABP FP inh: active; A3A deaminase: 86; APOBEC3G inh: 67; eIF4H inh: 85*; PHOSPHO1 block: -18; PABP1 MLLE inh: 68

How did COc1ccc(NC(=O)c2ccc(-c3ccc([N+](=O)[O-])cc3)o2)cc1OC do in these assays?
PABP FP inh: inactive; A3A deaminase: -4; APOBEC3G inh: -6; eIF4H inh: -13; PHOSPHO1 block: 17; PABP1 MLLE inh: 10

How did COc1ccc(NC(=O)CN2C(=O)NC(C)(c3ccc(C)cc3)C2=O)c([N+](=O)[O-])c1 (stereo unspecified) do in these assays?
PABP FP inh: inactive; A3A deaminase: 1; APOBEC3G inh: -4; eIF4H inh: -8; PHOSPHO1 block: 35; PABP1 MLLE inh: -18
